Where “and” joins values, the source holds several entries; their conditions need not be identical. Equal entries are not always repeated. Inconclusive results are not listed. A call without a number means that no potency is given here. More than one record can exist for a structure, and the calls need not agree. Calls of active or inactive are those of the source. Calls follow the shape of the dose curve; as a rule, active = well fitted curve in the direction sought with a large enough effect in the repeat runs; inconclusive = weak or mixed curves; inactive = no such curve, though single readings can be large; an effect the other way counts as inactive or inconclusive.
Key:
[1] = biological target: Luciferin 4-monooxygenase (Photinus pyralis) (UniProt P08659); experiment: qHTS assay to identify small molecule inhibitors of firefly luciferase (AID 1224835); also: nearly all actives have a fitted effect of over 25% in size; also: potency is read from the fitted curve at half-maximal effect
How it was run: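 Quantitative HTS format; KM concentrations of both substrates. Purified P. pyralis FLuc activity quantified from luminescence images.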

[2] = qHTS assay to identify small molecule antagonists of the retinoid acid receptor (RAR) signaling pathway - cell viability counter screen (AID 1159551); also: nearly all actives have a fitted effect of over 35% in size; also: potency is read from the fitted curve at half-maximal effect
How it was run: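 Measured by luminescent ATP detection, viability reflects C3RL4 cells treated 6 h at 37 C with test chemicals in the presence of 1 uM (final) retinol.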

[3] = qHTS assay to identify small molecule agonists of the retinoic acid receptor (RAR) signaling pathway (AID 1159553); conditions: C3RL4 RARE luciferase reporter, agonist, 6 h; activation: at 73.3 µM (top of the series) unless noted
How it was run: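 6 hr compound exposure (DMSO vehicle) of overnight-plated C3RL4 RARE-luc cells at 37 C; luminescence quantified after 30 min RT with luciferase reagent.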

[4] = qHTS assay to identify small molecule antagonists of the estrogen related receptor (ERR) signaling pathway from Tox21 library - cell viability counter screen (AID 1224834); also: nearly all actives have a fitted effect of over 30% in size; also: potency is read from the fitted curve at half-maximal effect
How it was run: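 Seeded ERR cells were rested 6 h at 37 C/5% CO2 before compounds, positive and negative controls or DMSO were added. Incubation continued for 17.5 h, and viability was then quantified by CellTiter-Fluor fluorescence.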

[5] = qHTS assay to identify small molecule antagonists of the retinoic acid receptor (RAR) signaling pathway (AID 1159552; also: nearly all actives have a fitted effect of over 50% in size)
How it was run: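 Using a RARE-driven luciferase construct in C3RL4 cells, retinol at 1 uM final provided the agonist stimulus while compounds were co-applied. After 6 hours at 37 C, luminescence was recorded to flag inhibitors of retinol signaling.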

Chain of Luciferin 4-monooxygenase (Photinus pyralis) (P08659 whole entry, looked up): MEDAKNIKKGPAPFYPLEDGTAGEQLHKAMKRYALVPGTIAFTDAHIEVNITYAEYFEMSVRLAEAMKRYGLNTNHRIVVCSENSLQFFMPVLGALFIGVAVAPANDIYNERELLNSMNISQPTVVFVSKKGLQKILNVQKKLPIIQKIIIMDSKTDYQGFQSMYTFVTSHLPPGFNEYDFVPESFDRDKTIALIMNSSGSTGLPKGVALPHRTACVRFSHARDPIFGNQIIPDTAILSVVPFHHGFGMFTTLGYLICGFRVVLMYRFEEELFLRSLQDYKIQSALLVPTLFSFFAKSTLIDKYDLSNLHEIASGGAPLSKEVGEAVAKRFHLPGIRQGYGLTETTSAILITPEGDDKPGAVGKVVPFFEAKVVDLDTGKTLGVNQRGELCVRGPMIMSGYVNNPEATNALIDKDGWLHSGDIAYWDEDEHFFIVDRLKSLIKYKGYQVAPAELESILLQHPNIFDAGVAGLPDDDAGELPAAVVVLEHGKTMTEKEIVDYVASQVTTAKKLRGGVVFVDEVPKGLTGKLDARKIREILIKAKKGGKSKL

**Q.** Which Potency [1] does the source give for C=CC(=O)Nc1cc2c(Nc3ccc(F)c(Cl)c3)ncnc2cc1OCCCN1CCOCC1 here?
**A.** The Potency was “inactive”.

**Q.** What does the source list for C#C[C@]1(OC(C)=O)CC[C@H]2[C@@H]3CCC4=C/C(=N/O)CC[C@@H]4[C@H]3CC[C@@]21CC?
**A.** Potency [2]: inactive; Potency [1]: inactive

**Q.** For C=CC(C)(CCC=C(C)C)OC=O (stereo not given), which Potency [2] is on record?
**A.** The Potency was “inactive”.

**Q.** What about the Potency [1] of the same molecule?
**A.** The Potency was “inactive”.

**Q.** Which Potency [2] does the source give for CCCCCCCCCCCCCC[N+](C)(C)Cc1ccccc1 here?
**A.** The Potency was 69.6 µM (active) and 29.8 µM (active) and inactive.

**Q.** What about the Potency [1] of the same molecule?
**A.** The Potency was “inactive”.

**Q.** What does the source list for O=S(=O)(O)c1ccc(N=Nc2c(O)ccc3ccccc23)cc1?
**A.** Potency [3]: inactive; Potency [4]: 27.3 µM (active)

**Q.** What does the source list for Nc1ccc(NCCO)c([N+](=O)[O-])c1?
**A.** Potency [3]: inactive; Potency [4]: 48.6 µM (active); Potency [1]: 35.6 µM (active)

**Q.** For O=C(O)c1cc(-c2ccc(F)cc2F)ccc1O, which Potency [2] is on record?
**A.** The Potency was “inactive”.

**Q.** What about the Potency [1] of the same molecule?
**A.** The Potency was 34.7 µM (active).

**Q.** With C[Si](Cl)(c1ccccc1)c1ccccc1 as the molecule, how does the Potency [2] read?
**A.** The Potency was “inactive”.

**Q.** And the Potency [1]?
**A.** Its Potency is “inactive”.

**Q.** With Nc1nc(N)nc(-c2cc(Cl)ccc2Cl)n1 as the molecule, how does the Potency [2] read?
**A.** The Potency was “inactive”.

**Q.** What about the Potency [1] of the same molecule?
**A.** The Potency was “inactive”.

**Q.** For Cc1ccc(O)c(O)c1, which Potency [4] is on record?
**A.** Its Potency is 47.2 µM (active).

**Q.** For CC/C=C\CCCCCO, which Potency [2] is on record?
**A.** The Potency was “inactive”.

**Q.** What about the Potency [1] of the same molecule?
**A.** The Potency was “inactive”.

**Q.** With CCCCCCCCCCCCOCCOCCOCCOCCOCCOCCOCCOCCOCCO as the molecule, how does the Potency [4] read?
**A.** The Potency was 26.6 µM (active).

**Q.** What about the Potency [1] of the same molecule?
**A.** The Potency was “inactive”.

**Q.** What does the source list for O=C1C(c2[nH]c3ccc(S(=O)(=O)O)cc3c2O)=Nc2ccc(S(=O)(=O)O)cc21?
**A.** Potency [5]: inactive; Potency [4]: inactive; Potency [1]: 31.7 µM (active)

**Q.** Which Potency [4] does the source give for C=C(C)C(=O)OCCCCCCCCCC here?
**A.** Its Potency is “inactive”.

**Q.** What about the Potency [1] of the same molecule?
**A.** Its Potency is “inactive”.

**Q.** Which Potency [2] does the source give for Cc1cc(C(C)(C)C)c(O)c(C)c1Cn1c(=O)n(Cc2c(C)cc(C(C)(C)C)c(O)c2C)c(=O)n(Cc2c(C)cc(C(C)(C)C)c(O)c2C)c1=O here?
**A.** The Potency was “inactive”.

**Q.** And the Potency [1]?
**A.** The Potency was “inactive”.
